An excerpt weighted towards active compounds, which were near 0.69% of everything screened.
PERK inhibitor: human PERK inhibition, primary cell-based screen. Q9NZJ5. CHO PERK-DD fusion, SEAP luminescence translation reporter. inhibition, % at 5.6 µM. actives 0.17% (n = 220,000). AID 1416;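 active means inhibition above the mean inhibition of all tested compounds plus 3 SD, set separately per screening campaign, cut at about 2.9% in these data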;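 further: PERK kinase domain activated by AP20187 dimerizer at 100 nM; 0% = DMSO with dimerizer and 100% = rapamycin at 8.4 µM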
p97 inhibitor: blocks human p97 ATPase activity; inhibition, % at 8 µM; AID 1481; recombinant p97 ATPase, Kinase-Glo ATP luminescence, 3 h; actives 0.42% (n = 220,000); P55072; in the data active means inhibition above about 15%;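 further: 0% = DMSO vehicle and 100% = wells lacking enzyme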
UBC9 SUMO inh: inhibitors of human SUMOylation (UBC9); AID 2006; HTRF SUMOylation assay, SAE1/SAE2 + UBC9, in vitro; inhibition, % at 35 µM; P63279; actives 0.36% (n = 290,000); in the data active means inhibition above about 50%, passing the limit was not always enough; inconclusive means no clear call, values can overlap the other calls
Target sequence (P63279 whole entry, looked up): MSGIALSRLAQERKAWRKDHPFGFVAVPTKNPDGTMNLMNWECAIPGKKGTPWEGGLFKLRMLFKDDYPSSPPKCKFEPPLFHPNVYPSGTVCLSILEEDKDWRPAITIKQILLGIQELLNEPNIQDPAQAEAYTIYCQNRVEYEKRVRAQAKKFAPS
Redox H2O2 prof: compounds producing H2O2 with reducing agent – biochemical, NIH compound library profiling, artefact control for MLSCN library redox annotation, primary screen; AID 878; actives 0.03% (n = 200,000); activation, % at 10 µM; DTT-dependent redox cycling H2O2, phenol red/HRP absorbance; 100% = 100 µM peroxide control, 0% = buffer;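 active means activation of at least 50% relative to the plate's high and low controls in the primary single-dose screen; inactive means activation below 50%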;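 further: compound incubated with DTT at 0.8 mM final as the reducing agent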
p97 inh conf: human p97 ATPase inhibition, confirmation. inhibition, % at 8 µM. shares compounds with p97 inhibitor. AID 1517. recombinant p97 ATPase, Kinase-Glo ATP luminescence. actives 44% (n = 760);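 active means percent inhibition of p97 ATPase above a set limit, the primary screen's mean plus 3 SD, cut at about 15% in these data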;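 further: 0% = DMSO wells and 100% = wells lacking p97 protein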
Numbers without * were called inactive; ? = inconclusive; · = not tested or not shown.

SMILES | PERK inhibitor | p97 inhibitor | UBC9 SUMO inh | Redox H2O2 prof | p97 inh conf
Cc1cc(C(=O)N/N=C/c2ccc(-c3ccccc3Cl)o2)n[nH]1 | 0 | 6 | 14 | 0 | ·
COC(=O)Oc1ccc(/C=N/NC(=O)CSCc2ccccc2Br)cc1OC | 0 | 6 | 7 | -12 | ·
Cn1cc(C(=O)c2ccc(Cl)cc2Cl)cc1C(=O)N/N=C(\N)COc1ccc(Cl)cc1 | 0 | 18* | -43 | · | 20*
COc1ccc(NC(=S)Nc2ccc3nsnc3c2)cc1 | 0 | 38* | 97 | 1 | 19*
COc1ccc(CNC(=O)CC2Sc3ccccc3NC2=O)cc1 (stereo not given) | 0 | 6 | -4 | 0 | ·
COc1cccc(C(=O)NC2CC(C)(C)Cc3c2cnn3-c2cccc(F)c2)c1OC (stereo not given) | · | · | -3 | · | ·
Cc1onc(-c2c(Cl)cccc2Cl)c1C(=O)c1ccccc1 | -1 | 2 | 0 | · | ·
O=[N+]([O-])c1cccc(/C=N/n2c(-c3cccnc3)n[nH]c2=S)c1 | 0 | 6 | -1 | 1 | ·
CC(=O)NCCC(=O)Nc1ccc(C(N)=O)cc1 | 1 | 23* | 5 | 0 | 7
COc1cc(/C=N/NC(=O)c2cc(-c3ccco3)nc3ccccc23)cc(OC)c1O | 0 | 16* | 60 | · | 9
COc1ccc(N2CCN(CC(=O)c3c(C)n(C)c4ccc(OC)cc34)CC2)cc1 | 0 | 27* | 22 | · | 34*
O=C(CN1CCCC1)Nc1ccc(Br)cc1[N+](=O)[O-] | · | · | -9 | · | ·
C[n+]1ccn(CC(=O)c2cc(C(C)(C)C)c(O)c(C(C)(C)C)c2)c1 | · | · | -3 | · | ·
Nc1ccc(SCc2cccnc2)cc1 | · | · | -14 | · | ·
O=S(=O)(Nc1ccc(O)c2ccccc12)c1cccs1 | · | · | 81 | · | ·
O=C(CNC(=O)c1cccc(F)c1)N/N=C/c1ccc(O)c([N+](=O)[O-])c1 | 0 | -3 | 3 | 0 | ·
COc1ccc(CCn2c3c(c(=O)[nH]c2=O)C(NC(=O)c2cccs2)(C(F)(F)F)C(=O)N3)cc1OC (stereo not given) | 1 | 27* | 24 | 2 | 8
COC(=O)c1c(-c2ccccc2)csc1N1C(=O)Nc2ccccc2N1O | 0 | 15* | 30 | 0 | 23*
Cc1cc(SCC(=O)Nc2ccc(O)cc2)n2nc(C)c(-c3ccccc3)c2n1 | 1 | 24* | 6 | · | 8
Cc1cc(NC(=O)C2CC(=O)N(c3ccc(F)cc3)C2)no1 (stereo not given) | · | · | -2 | · | ·
CCC(Oc1ccccc1F)C(=O)NCCCn1ccnc1 (stereo not given) | · | · | 2 | · | ·
CCN1C(=O)c2ccc(-c3nc4ccccc4c(=O)o3)cc2C1=O | 1 | 24* | -9 | 0 | 6
O=c1[nH]c(CN2CCCCC2)nc2ccccc12 | 0 | 25* | -14 | 2 | 3
Cc1ccccc1NC(=O)C(Cl)=C(Cl)Cl | -1 | 27* | 4 | -2 | 36*
COC(=O)c1sc(-c2cccs2)cc1NC(=O)/C=C/C(=O)O | 0 | 25* | 4 | · | 23*
SMILES | PERK inhibitor | p97 inhibitor | UBC9 SUMO inh | Redox H2O2 prof | p97 inh conf
C#CCOCCOCCOCCNc1nc(N2CCN(C(=O)[C@H](Cc3ccc(O)cc3)n3cc([C@@H](N)CC(C)C)nn3)CC2)nc(N2CCN(C(=O)[C@H](Cc3cc4ccccc4[nH]3)n3cc([C@@H](N)CC(C)C)nn3)CC2)n1 | 1 | 20* | -50 | -1 | 13
Cc1cc(C)cc(NS(=O)(=O)c2c(C(=O)N3CCCCCC3)c(C)n(C)c2C)c1 | · | · | -6 | · | ·
O=C(O)c1ccccc1SCC(=O)N1CCCCC1 | 0 | 4 | 11 | 2 | ·
CCOC(=O)c1c(CC(C)C)csc1NC(=O)c1ccccc1C(=O)O | 0 | 18* | 20 | · | 22*
CCOc1ccccc1CN1CCN(Cc2ccc3cccc(OC)c3n2)CC1CCO (stereo not given) | · | · | 15 | · | ·
COc1ccccc1C(=O)Oc1cc(N)n(S(=O)(=O)c2ccc(C)cc2)n1 | 2 | 29* | -26 | 0 | 39*
COc1ccc(N(C)C(=O)Nc2ccc3nsnc3c2)cc1 | 0 | 32* | 103 | -2 | 8
O=C(CCl)Nc1ccccc1C(=O)NCc1ccccc1 | 0 | 18* | 9 | -2 | 16*
CCCc1ccc2oc(C(=O)N3CCN(CC(=O)NC(C)C)CC3)c(C)c2c1 | · | · | 4 | · | ·
CCc1nccn1CCC(=O)N1CCCC(Nc2ccc(F)cc2)C1 (stereo not given) | · | · | 21 | · | ·
Cc1c(O)ccc2c(O)c(NC(=O)c3ccc4c(c3)CCC(C)(C)O4)c(=O)oc12 | 2 | 29* | 5 | · | 0
O=C(O)CC/C(=N/Nc1ncc(C(F)(F)F)cc1Cl)C(=O)O | 0 | -1 | -7 | -1 | ·
Cc1oc2c(c(C)cc3oc(=O)c(CC(=O)NCCCO)c(C)c32)c1C | · | · | 47 | · | ·
O=C1CSCC(=O)N1Cc1ccc(Cl)c(Cl)c1 | · | · | -20 | · | ·
Cn1ccs/c1=N\S(=O)(=O)c1ccc(F)cc1 | 1 | 18* | 3 | 0 | 1
Cc1ccc(S(=O)(=O)Nc2nc3c(s2)C(=O)CC(C)(C)C3)cc1 | 1 | 16* | 22 | -1 | 5
Cc1ccsc1C=Nc1ccc(O)cc1 | 1 | 25* | · | 1 | 3
CCOc1ccc(N2C(=O)CC(NC3CCCCNC3=O)C2=O)cc1 (stereo not given) | 1 | 4 | -1 | 1 | ·
N#C/C(=C/c1ccc(-c2ccc(C(=O)O)c(Cl)c2)o1)C(=O)NCC1CCCO1 (stereo not given) | 1 | 27* | 5 | 0 | 37*
CCCC(C(=O)NC1CCCC1)N(CCN(CC)CC)C(=O)c1snc(C(N)=O)c1N (stereo not given) | · | · | 11 | · | ·
O=C(O)c1ccccc1SCC(=O)N1c2ccccc2Sc2ccccc21 | 2 | 66* | 2 | 1 | -1
CC(=O)N(C(C)=O)c1nc(-c2ccccc2)cn1/N=C/c1cccc([N+](=O)[O-])c1 | 0 | 18* | 13 | · | 24*
Cc1ccc(S(=O)(=O)c2c(N)n(CCCO)c3nc4ccccc4nc23)cc1 | -2 | -1 | 14 | 0 | ·
CCOC(=O)c1c(N2C(=O)C=CC2=O)sc(C)c1C | 2 | 15* | 25 | 0 | 6
O=C(NN=C1CCN(Cc2ccccc2)CC1)c1ccccc1O | 0 | 5 | 19 | 0 | ·
CCOC(=O)C1CCN(C(=O)CC2(CC(=O)O)CCCC2)CC1 | · | · | -2 | · | ·
CC(C)(C)C(=O)Nc1sc(-c2ccccc2)cc1C(=O)O | 1 | 18* | 12 | · | 3
Cc1ccc(C(=O)NC(C#N)=C(Cl)Cl)cc1 | 0 | 22* | 2 | 0 | 21*
